Laboratory results taken from PubChem BioAssay.
Values without a mark were called inactive.

assay: plasmodial surface anion channel blockers, osmotic lysis – cell-based, P. falciparum Indochina, OD700, 18 h, primary screen (AID 1157); settings: P. falciparum Indochina infected erythrocytes, osmotic lysis OD700, 18 h; higher = more signal, called active from +8 up or from −8 down

| SMILES | z-score |
| --- | --- |
| Cc1nc2cc(Br)ccc2c(=O)o1 | -0.509 |
| CCCCC(CC)C(O)C1C=CC2C(=O)N(Cc3ccccc3)C(=O)C2N1n1cnnc1 (stereo not given) | 0.411 |
| CC(C)C(O)C1C=CC2C(=O)NC(=O)C2N1Nc1ccc(Cl)cc1Cl (stereo not given) | 0.997 |
| COCCOC(=O)N1C(=O)[C@@]2(c3ccccc31)[C@H](c1ccc(O)cc1)N1[C@H](c3ccccc3)[C@H](c3ccccc3)OC(=O)[C@H]1[C@@H]2C(=O)Nc1nc2ccccc2s1 | 1.41 |
| CC(C)C(=C=CC[C@@H](O)c1ccc(OCCO)cc1)C[C@@H](O)COCc1ccccc1 | -0.46 |
| O=C1C2C=CC(C(O)Cc3ccccc3)N(n3cnnc3)C2C(=O)N1Cc1ccccc1 (stereo not given) | 0.587 |
| COCCOC(=O)N1C(=O)[C@@]2(c3cc(C#Cc4ccc(OC)cc4)ccc31)[C@H](c1ccc(O)cc1)N1[C@H](c3ccccc3)[C@H](c3ccccc3)OC(=O)[C@H]1[C@@H]2C(=O)N1CCc2cc(OC)c(OC)cc2C1 | 0.827 |
| COc1cc2c(cc1O)C(C1CC1)N(Cc1sc3ccccc3c1Cl)CC2 (stereo not given) | 1.33 |
| CC(C)C(=C=CC[C@H](O)c1ccc(OCCO)cc1)CCO | 0.553 |
| CC(=O)NCCCC[C@@H]1NC(=O)[C@@H]2C[C@H](C(=O)NCCCCCNC(=O)CS)[C@H](c3cccc(OCCO)c3)N2C1=O | -1.85 |
| NC(=O)NCC#Cc1ccc2c(c1)[C@]1(C(=O)N2)[C@H](c2ccc(O)cc2)N2[C@H](c3ccccc3)[C@H](c3ccccc3)OC(=O)[C@H]2[C@@H]1C(=O)O | 0.485 |
| COc1cc(Br)cc(C(O)C2C=CC3C(=O)N(C)C(=O)C3N2N2CCCCC2)c1OC (stereo not given) | 1.17 |
| COc1ccc(CCNC(=O)[C@@H]2c3ccccc3C(=O)N(Cc3ccccc3Cl)[C@H]2c2ccc(CO)cc2)cc1 | -0.11 |
| CCCCN1CC=CC23O[C@@H]4C=CCCOC(=O)C4[C@H]2C(=O)N(CCCCCCO)[C@@H]3C1=O (stereo not given in full) | 0.258 |
| CCOC(=O)C[C@H]1[C@H](OC(=O)c2ccc(C(=O)c3ccccc3)cc2)[C@@H](NC(=O)c2ccccc2)c2cc(OCCCO)ccc2N1C(=O)c1ccc2ccccc2n1 | 0.454 |
| C=CCOC(=O)[C@H]1[C@@H]2C(=O)O[C@@H](c3ccccc3)[C@@H](c3ccccc3)N2[C@@H](c2ccc(OCCOC(=O)[C@H]3C[C@H]4C(=O)N[C@@H](CCCC[N+](C)(C)C)C(=O)N4[C@H]3c3ccc(O)cc3)cc2)[C@]12C(=O)Nc1ccc(I)cc12 | 0.278 |
| CC(CO)N1C(=O)[C@@H]2C3C(=O)OCCC/C=C\[C@H]3OC23C=CCN(C(C)(C)C)C(=O)[C@@H]13 (stereo not given in full) | 0.477 |
| CC1CC/C=C\[C@H]2OC34C=CCN(C(C)(C)C)C(=O)[C@H]3N(C(C)CO)C(=O)[C@@H]4C2C(=O)O1 (stereo not given in full) | 0.355 |
| COc1ccc(C#Cc2ccc3c(c2)[C@]2(C(=O)N3)[C@H](C(=O)Nc3nc4ccccc4s3)[C@H]3C(=O)O[C@H](c4ccccc4)[C@H](c4ccccc4)N3[C@@H]2c2ccc(O)cc2)cc1 | 0.957 |
| C=CCC(OC(C)=O)[C@@H]1[C@@H](N(Cc2ccc(-c3ccccc3)cc2)C(=O)Cc2ccc(OC)cc2)c2cc(OCCCO)ccc2N1C(=O)Cc1ccc2ccccc2c1 (stereo not given in full) | 0.186 |
| CN1C(=O)C2C=CC(C(O)C#Cc3ccccc3)N(N3CCCCC3)C2C1=O (stereo not given) | 1.17 |
| C=CC(=C)[C@H]1Oc2ccccc2S(=O)(=O)N2CCC[C@@H]12 | 0.01 |
| C=CCC(OC(C)=O)[C@@H]1[C@@H](N(Cc2ccc(-c3cccc(C(F)(F)F)c3)o2)C(=O)c2ccc(C)cc2)c2cc(OCCCO)ccc2N1C(=O)Cc1ccc2ccccc2c1 (stereo not given in full) | 0.825 |
| COCCOC(=O)N1C(=O)[C@@]2(c3cc(C#CCC(C(=O)OC)C(=O)OC)ccc31)[C@H](C(=O)N1CCN(c3ncccn3)CC1)[C@H]1C(=O)O[C@H](c3ccccc3)[C@H](c3ccccc3)N1[C@@H]2c1ccccc1OCCO | 0.533 |
| CC(C)=CCCC(C)=CC(O)C1C=CC2C(=O)N(C)C(=O)C2N1Nc1ccccc1 (stereo not given) | 1.93 |
